An excerpt weighted towards active compounds, which were near 21% of everything screened.
SARS PLpro yeast = qHTS of Yeast-based Assay for SARS-CoV PLP; S. cerevisiae expressing SARS-CoV PLpro, growth rescue; AID 485353, 2010; Potency, µM (highest dose often 32.9 µM), usual class: activators; hit rate 0.19% among 330,000; note: nearly all actives have a fitted effect of over 55% in size
Pf growth 96h = Primary qHTS for delayed death inhibitors of the malarial parasite plastid, 96 hour incubation | P. falciparum luciferase reporter growth, 96 h | Potency, µM (top dose mostly 28.7 µM), actives largely listed as inhibitors | hit rate 6.9% among 320,000 | AID 504834, 2011; active = well fitted inhibition curve with a large enough effect; inconclusive = small, poorly fitted or top-dose-only effect, or another doubt; inactive = no such curve, though single readings can be large or run the other way
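Compounds incubated with erythrocytes infected by luciferase-expressing P. falciparum (2% hematocrit, 0.05% parasitemia final) for 96 hours, 37 C in 5% CO2. Growth inhibition scored as decreased luciferase luminescence.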
CHX counter = Cycloheximide Counterscreen for Small Molecule Inhibitors of Shiga Toxin | cell reporter, cycloheximide protein synthesis inhibition counterscreen | max response, % | hit rate 12% among 300,000 | AID 2314, 2010; in the data active = max response mostly above about 13%, no sharp cut-off; inactive = mostly below about 14%; note: read at 38.3 µM for the half of the compounds with a filed dose
NS1 inh = qHTS Assay for Inhibitors of Influenza NS1 Protein Function; Potency, µM (top dose mostly 46.1 µM); hit rate 0.4% among 270,000; AID 2326, 2010; note: actives are rising curves; nearly all actives have a fitted effect of over 50% in size
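OD600 was taken as the measure of yeast growth restored by compound in an NS1-expressing S. cerevisiae strain. Cells had been washed out of glucose medium and diluted 1:100 into galactose -URA medium, pH 6.0.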
Shiga toxin inh = A qHTS for Small Molecule Inhibitors of Shiga Toxin | Vero cells, Shiga toxin protein synthesis inhibition reporter | inhibition, % at 38.7 µM | hit rate 9.2% among 290,000; in the data active = inhibition mostly above about 28%, no sharp cut-off; inactive = mostly below about 43%
Pf growth 48h = Primary qHTS for delayed death inhibitors of the malarial parasite plastid, 48 hour incubation. Potency, µM (doses to about 28.7 µM), most hits filed as inhibitors. hit rate 5.9% among 310,000. AID 504832, 2011. P. falciparum luciferase growth in erythrocytes, 48 h; active = well fitted inhibition curve with a large enough effect; inconclusive = small, poorly fitted or top-dose-only effect, or another doubt; inactive = no such curve, though single readings can be large or run the other way
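Compounds are pin-transferred into medium, infected erythrocytes (2% hematocrit, 0.1% parasitemia final) are added, and plates sit one parasite generation at 37 C in 5% CO2. Detection reagent is then added and luminescence measured.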
Hits are given with their value; 0 = inactive; ? = inconclusive; - = not tested or not shown; + = active, no number; [ ] = remark or other dose. Unless noted, calls come from the whole dose curve.

SMILES | SARS PLpro yeast | Pf growth 96h | CHX counter | NS1 inh | Shiga toxin inh | Pf growth 48h
CCOC(=O)c1c(NC(=O)CSc2ncccn2)sc2c1CC(C)(C)NC2(C)C | ? | 9.3µM | 0 | 0 | 0 | 15µM
Cc1cccc(C)c1NC(=O)CSc1nnc(Cn2nnc(-c3ccccc3)n2)n1-c1ccccc1 | 0 | 0 | 0 | 0 | 0 | 9.28µM
CN(C)CC#CCOC(c1ccccc1)c1ccccc1 | 0 | 0 | 0 | 0 | 0 | 0
C/C(=N\Nc1ccc([N+](=O)[O-])cc1[N+](=O)[O-])C(C)(C)C(C(=O)O)C(=O)O | 0 | 0 | 0 | 0 | 0 | 0
S=C(NCc1cccs1)Nc1ccc(Br)cc1Cl | 0 | 0 | 44 | 0 | 81 | 0
Cc1nn(Cc2ccccc2Cl)c(C)c1C(=O)NCCN1C(=O)S/C(=C\c2ccccc2)C1=O | 0 | 0 | 0 | 0 | 0 | ?
COC(=O)c1ccc(CN2CCN(CC=C(C)C)C(CCO)C2)cc1 (centres undefined) | 0 | ? | 0 | 0 | 0 | 0
CC(Sc1nc(N)cc(=O)[nH]1)C(=O)NNC(=O)c1cccc(Cl)c1 (centres undefined) | 0 | 0 | - | - | - | 0
O=C(O/N=C1\CCS(=O)(=O)c2sccc21)c1ccccc1 | 0 | ? | 0 | 0 | 0 | ?
NC(=O)c1ccc(-n2nc(C(F)(F)F)c3c2CCCC3)cc1 | 0 | 0 | 19.0 | 0 | 0 | 0
O=C(NCc1ccc2c(c1)OCO2)c1c(F)c(F)c(F)c(F)c1F | 0 | 0 | 0 | 0 | 0 | 0
C(=N\N1CCN(Cc2ccccc2)CC1)/c1ccccc1 | 0 | 0 | 38.6 | 0 | 68.6 | 0
CCOC(=O)C1CCCN(C(=O)c2ccccc2Oc2ccccc2)C1 (centres undefined) | 0 | 1.3µM | 0 | 0 | 0 | 0
COc1c(O)cc2c(c1O)C(=O)CC(c1ccccc1)O2 (centres undefined) | 0 | ? | 44 | 0 | 71 | 0
COC(=O)CNC(=O)c1cn(CC(C)C)c(=O)c2cc(OC)c(OC)cc12 | 0 | 0 | 0 | 0 | 0 | 0
COc1cc([C@H]2[C@@H]3CCCC[C@]3(O)CCN2Cc2ccccc2F)ccc1O | 0 | 12µM | 0 | 0 | 0 | ?
Cn1c(C(=O)O)cc2c(=O)n3ccccc3nc21 | 0 | 0 | 0 | 0 | 0 | 0
CN1c2ccc(Cl)cc2C(=O)NC1C1CC=CCC1 (centres undefined) | 0 | 12µM | 0 | 0 | 0 | 0
CN(CCCN1CCCCC1)C(=O)c1cc(COc2ccc(F)cc2F)on1 | 0 | 0 | 0 | 0 | 0 | ?
Cc1ccc(N2CCN(C3=NC(=O)/C(=C\c4cn[nH]c4-c4ccccc4)S3)CC2)cc1 | 0 | ? | 0 | 0 | 0 | 5.86µM
COC(=O)C1=C(c2ccc(F)cc2F)C[C@@H]2CC[C@H]1N2C(=O)NCCOc1ccccc1 | 0 | 4.15µM | - | - | - | ?
Cc1ccc(C(=O)/C=C/Nc2ccc3c(c2)OCO3)cc1 | 0 | ? | 61.1 | 0 | 164.3 | 0
CCS/C(N)=N/N=C/c1cc(C)ccc1O | 0 | - | 53 | 0 | 0 | 0
COCCC(=O)N1CCC(Oc2ccc(C(=O)N3CCC(N(C)C)C3)cc2)CC1 (centres undefined) | 0 | ? | 0 | 0 | 0 | 0
Cc1cc(NC(=O)CN2C(=O)NC(C)(c3ccc(Cl)cc3Cl)C2=O)no1 (centres undefined) | 0 | - | - | - | - | -
SMILES | SARS PLpro yeast | Pf growth 96h | CHX counter | NS1 inh | Shiga toxin inh | Pf growth 48h
CCCN(CCC)C(=O)c1cc([N+](=O)[O-])cc2c1-c1ccc([N+](=O)[O-])cc1C2=C(C#N)C#N | 0 | 12µM | 0 | 0 | 0 | 12µM
Cc1ccc(NS(=O)(=O)c2cccc(C(=O)NNC(=O)c3cccn3C)c2)c(C)c1 | 0 | 0 | 24 | 0 | 0 | 0
CCOC(=O)C1CCCN(C(=O)Cn2nc(Cc3cccnc3)c3ccccc3c2=O)C1 (centres undefined) | 0 | 7.4µM | 0 | 0 | 0 | -
CCOC(=O)c1cc2c(ccn2C)n1CC(=O)N1CCC(Cc2ccccc2)CC1 | 0 | ? | 0 | 0 | 0 | 10.4µM
CSc1ccc(CN(C)CC(=O)NC(=O)NCCC2=CCCCC2)cc1 | 0 | ? | - | - | - | ?
CCc1cccc(C)c1N=Cc1c(O)c2ccccc2oc1=O | 0 | 0 | 0 | 0 | - | 13µM
CCOC(=O)C1=C(CS(=O)(=O)c2ccc(F)cc2)NC(=O)NC1c1cc(OC)c(O)c(OC)c1 (centres undefined) | 0 | 0 | 0 | 0 | 0 | 0
Cc1ccc(C(=O)N(C)CC(=O)Nc2cccc(F)c2)cc1S(=O)(=O)N1CCCCC1 | 0 | 0 | - | - | - | 0
C=CCNC(=O)c1onc(CS(=O)(=O)c2cc(C)cc(C)c2)c1C(=O)NCC=C | 0 | ? | - | - | - | ?
Clc1ccc(OCc2cc(-c3ccccc3)no2)cc1Cl | 0 | 0 | 44.6 | 0 | + | 0
CC(C)Oc1ccc(C(=O)Nc2ccc(N3CCCC3)cc2)cc1 | 0 | 9.3µM | 20 | ? | 27 | 13µM
CCOc1ccc(CNS(=O)(=O)c2c(C)nc3sccn3c2=O)cc1OC | 0 | 0 | 0 | 0 | 0 | 0
COCCCNC(=O)C1=CCN(S(=O)(=O)c2ccc(C)cc2)CC1 | 0 | ? | 0 | 0 | 0 | 0
CCn1c(COc2ccc(=O)n(-c3ccccc3)n2)nnc1SCC(=O)OC | 0 | 0 | 0 | - | 0 | ?
FC(F)(F)c1cccc(NCc2n[nH]c(=S)n2C2CCCCC2)c1 | 0 | 0 | 0 | - | 0 | 0
Cc1cccc(N2CCN(C(=O)Cn3nc(C)n4cccc4c3=O)CC2C)c1 (centres undefined) | 0 | 0 | 0 | 0 | 0 | 0
CCOC(=O)c1c(NC(=O)CSc2nc3ccccc3s2)sc(C(C)=O)c1C | 0 | 0 | 0 | ? | 0 | 0
O=C(O)c1cc(S(=O)(=O)N2CCCCC2)ccc1F | 0 | 0 | 0 | 0 | 0 | 0
COc1ccc(-c2coc3cc(O)ccc3c2=O)cc1O | 0 | 0 | 40.6 | 0 | 38.4 | 0
CCCNC(=O)c1ccc(-c2nc3ccccc3s2)s1 | 0 | 0 | 48 | 0 | 0 | -
CCOC(=O)CSc1nc(-c2ccc3c(c2)OCO3)ccc1C#N | 0 | 0 | 52 | 0 | 78 | 0
O=C1CCC([N+](=O)[O-])C(c2ccccc2C(F)(F)F)N1 (centres undefined) | 0 | ? | 0 | 0 | 0 | 0
CCc1ccc(C(=O)COC(=O)c2cccs2)cc1 | 0 | - | 23.4 | 0 | 0 | 0
c1ccc(Nc2nc(-c3ccncc3)cs2)cc1 | 0 | 0 | 60 | 0 | 47 | 0
O=C(CNCc1cccs1)Nc1ccc(N2CCCCCC2)cc1 | 0 | 0 | 27 | 0 | 60 | 0
Cc1c(Cl)cnc(NC(=O)COC(=O)C2CC3CCCC(C2)C3=O)c1Cl (centres undefined) | 0 | ? | - | - | - | ?
CC(C)[C@H](Nc1ccc(C(F)(F)F)cc1[N+](=O)[O-])C(=O)O | 0 | 0 | 0 | 0 | 0 | 0
